Source: PubChem BioAssay AID1159580 (chemical genetic matrix, 2015)
Hit rate of the full screen: of about 5,500 compounds, about 2,000 (36%) were called active. Not shown: some 18% with an inconclusive outcome. This is one part of the list. A number with no mark means an inactive call. No stated cut-off is given here; in the data, active means normalized growth mostly below about 0.91 (no sharp cut-off); inconclusive means no clear call, values can overlap the other calls; inactive means mostly above about 0.92.

Assay: chemical genetic growth profiling, strain panel (AID 1159580);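 further: tested at 20 µM; growth read once vehicle control cultures reached saturation at 30 °C; 1 = growth at the plate median or of vehicle wells; lower values mean less growth of the strain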
Details: S. cerevisiae deletion strains, growth OD
[1] = locus YDL101C, strain DUN1, active compounds read low
[2] = locus YHR030C, strain SLT2, active compounds read low
[3] = locus YAL013W, strain DEP1, active compounds read low
[4] = locus YBR229C, strain ROT2, active compounds read low
[5] = locus YDR150W, strain NUM1, active compounds read low
[6] = locus YEL061C, strain CIN8, active compounds read low
[7] = locus YGR078C, strain PAC10, active compounds read low
[8] = locus YGR229C, strain SMI1, active compounds read low
[9] = locus YHR087W, strain rtc3, active compounds read low
[10] = locus YJL187C, strain SWE1, active compounds read low
[11] = locus YJR043C, strain POL32, active compounds read low
[12] = locus YJR075W, strain HOC1, active compounds read low
[13] = locus YLR039C, strain RIC1, active compounds read low
[14] = locus YLR058C, strain SHM2 (second series), active compounds read low
[15] = locus YLR085C, strain ARP6, active compounds read low
[16] = locus YLR262C, strain YPT6, active compounds read low
[17] = locus YML094W, strain GIM5, active compounds read low
[18] = locus YMR219W, strain ESC1, active compounds read low
[19] = locus YMR263W, strain SAP30, active compounds read low
[20] = locus YMR307W, strain GAS1, active compounds read low
[21] = locus YNL153C, strain GIM3, active compounds read low
[22] = locus YNL298W, strain CLA4 (second series), active compounds read low
[23] = locus YNL322C, strain KRE1, active compounds read low
[24] = locus YNR030W, strain Alg12, active compounds read low
[25] = locus YPL055C, strain LGE1, active compounds read low
[26] = locus YPL241C, strain CIN2, active compounds read low
[27] = locus YPR135W, strain CTF4, active compounds read low

O=C1CSC(=Nc2cc(Cl)cc(Cl)c2)N1Cc1cccnc1
normalized growth (locus YAR019C, strain CDC15, active compounds read low): 0.997
normalized growth (locus YBL105C, strain PKC1, active compounds read low): 0.989
normalized growth (locus YBR135W, strain CKS1, active compounds read low): 0.995
normalized growth (locus YBR136W, strain MEC1, active compounds read low): 0.986
normalized growth (locus YBR160W, strain CDC28, active compounds read low): 0.992
normalized growth (locus YDL017W, strain CDC7, active compounds read low): 0.991
normalized growth (locus YDL028C, strain MPS1, active compounds read low): 0.994
normalized growth [1]: 0.988
normalized growth (locus YDL108W, strain KIN28, active compounds read low): 0.97
normalized growth (locus YDL132W, strain cdc53, active compounds read low): 0.997
normalized growth (locus YDL214C, strain PRR2, active compounds read low): 0.924
normalized growth (locus YDR052C, strain DBF4, active compounds read low): 0.995
normalized growth (locus YDR054C, strain cdc34, active compounds read low): 0.983
normalized growth (locus YDR226W, strain ADK1, active compounds read low): 0.996
normalized growth (locus YDR477W, strain SNF1, active compounds read low): 0.947
normalized growth (locus YER123W, strain YCK3, active compounds read low): 0.887
normalized growth (locus YER133W, strain GLC7, active compounds read low): 0.927
normalized growth (locus YFL009W, strain cdc4, active compounds read low): 0.986
normalized growth (locus YFL029C, strain CAK1, active compounds read low): 0.994
normalized growth (locus YFR003C, strain YPI1, active compounds read low): 0.991
normalized growth (locus YFR019W, strain FAB1, active compounds read low): 0.944
normalized growth (locus YFR028C, strain CDC14, active compounds read low): 0.994
normalized growth (locus YGR040W, strain KSS1, active compounds read low): 0.937
normalized growth (locus YGR052W, strain FMP48, active compounds read low): 1.03
normalized growth (locus YGR092W, strain DBF2, active compounds read low): 0.947
normalized growth [2]: 1.14
normalized growth (locus YHR079C, strain IRE1, active compounds read low): 1.05
normalized growth (locus YHR082C, strain KSP1, active compounds read low): 1.01
normalized growth (locus YHR205W, strain SCH9, active compounds read low): 0.958
normalized growth (locus YIL147C, strain SLN1, active compounds read low): 0.986
normalized growth (locus YJL095W, strain BCK1, active compounds read low): 1.03
normalized growth (locus YJL128C, strain PBS2, active compounds read low): 0.974
normalized growth (locus YJL157C, strain FAR1, active compounds read low): 0.931
normalized growth (locus YJR016C, strain ILV3, active compounds read low): 0.996
normalized growth (locus YJR066W, strain TOR1 (second series), active compounds read low): 0.912
normalized growth (locus YJR066W, strain TOR1, active compounds read low): 1.02
normalized growth (locus YKL048C, strain ELM1, active compounds read low): 0.974
normalized growth (locus YKL067W, strain YNK1, active compounds read low): 0.948
normalized growth (locus YKL101W, strain HSL1, active compounds read low): 0.958
normalized growth (locus YKL193C, strain SDS22, active compounds read low): 0.999
normalized growth (locus YKL203C, strain TOR2, active compounds read low): 1.02
normalized growth (locus YLR113W, strain HOG1, active compounds read low): 0.968
normalized growth (locus YLR133W, strain CKI1, active compounds read low): 0.955
normalized growth (locus YLR403W, strain SFP1, active compounds read low): 0.957
normalized growth (locus YML070W, strain DAK1, active compounds read low): 0.918
normalized growth (locus YMR001C, strain CDC5, active compounds read low): 0.996
normalized growth (locus YMR205C, strain PFK2 (second series), active compounds read low): 0.938
normalized growth (locus YMR277W, strain FCP1, active compounds read low): 0.996
normalized growth (locus YNL006W, strain LST8, active compounds read low): 0.994
normalized growth (locus YNL020C, strain ARK1, active compounds read low): 0.945
normalized growth (locus YNL161W, strain CBK1, active compounds read low): 0.996
normalized growth (locus YNL183C, strain NPR1, active compounds read low): 1.03
normalized growth (locus YNL207W, strain RIO2, active compounds read low): 0.993
normalized growth (locus YNL222W, strain SSU72, active compounds read low): 1
normalized growth (locus YNL307C, strain MCK1 (second series), active compounds read low): 0.952
normalized growth (locus YOL078W, strain AVO1, active compounds read low): 0.998
normalized growth (locus YOL136C, strain PFK27, active compounds read low): 0.927
normalized growth (locus YOR061W, strain CKA2, active compounds read low): 0.927
normalized growth (locus YOR119C, strain RIO1, active compounds read low): 0.981
normalized growth (locus YOR231W, strain MKK1, active compounds read low): 1.02
normalized growth (locus YOR329C, strain SCD5, active compounds read low): 0.994
normalized growth (locus YPL031C, strain PHO85, active compounds read low): 0.949
normalized growth (locus YPL153C, strain RAD53, active compounds read low): 0.923
normalized growth (locus YPL204W, strain HRR25, active compounds read low): 0.944
normalized growth (locus YPL209C, strain IPL1, active compounds read low): 0.991
normalized growth (locus YPL256C, strain CLN2, active compounds read low): 1.04
normalized growth (locus YPR025C, strain CCL1, active compounds read low): 0.992
normalized growth (locus YPR106W, strain ISR1, active compounds read low): 0.998
normalized growth (locus YPR111W, strain DBF20, active compounds read low): 0.99
normalized growth (strain NNK1, active compounds read low): 0.991
normalized growth (strain TSCII, active compounds read low): 0.997

COc1ccc(-n2c(SCc3ccc(Br)cc3)nnc2-c2ccco2)cc1
normalized growth [3]: 0.972
normalized growth [4]: 1
normalized growth [1]: 1
normalized growth [5]: 0.962
normalized growth [6]: 1.01
normalized growth [7]: 0.987
normalized growth [8]: 0.978
normalized growth [2]: 0.79
normalized growth [9]: 0.996
normalized growth [10]: 1.01
normalized growth [11]: 0.98
normalized growth [12]: 0.969
normalized growth [13]: 0.803
normalized growth [14]: 0.989
normalized growth [15]: 0.947
normalized growth [16]: 0.803 (active)
normalized growth [17]: 0.993
normalized growth [18]: 0.993
normalized growth [19]: 0.989
normalized growth [20]: 0.893
normalized growth [21]: 0.996
normalized growth [22]: 0.917
normalized growth [23]: 0.984
normalized growth [24]: 0.966
normalized growth (locus YOL006C, strain TOP1, active compounds read low): 0.889
normalized growth [25]: 0.976
normalized growth [26]: 0.986
normalized growth [27]: 0.844

O=C(CSc1nnc(-c2ccco2)n1-c1ccc2c(c1)OCCO2)c1cccc(F)c1
normalized growth [3]: 0.983
normalized growth [4]: 1
normalized growth (locus YCL061C, strain MRC1, active compounds read low): 0.997
normalized growth [1]: 0.987
normalized growth (locus YDL134C, strain PPH21, active compounds read low): 1
normalized growth [5]: 1.01
normalized growth [6]: 0.984
normalized growth [7]: 0.988
normalized growth [8]: 1
normalized growth [2]: 0.961
normalized growth [9]: 1
normalized growth [10]: 1.01
normalized growth [11]: 0.997
normalized growth [12]: 1.01
normalized growth (locus YKL190W, strain CNB1, active compounds read low): 1
normalized growth [13]: 0.916
normalized growth [14]: 1.01
normalized growth [15]: 0.978
normalized growth [16]: 0.954
normalized growth [17]: 0.983
normalized growth [18]: 0.988
normalized growth [19]: 0.909
normalized growth [20]: 0.77
normalized growth [21]: 0.988
normalized growth [22]: 0.977
normalized growth [23]: 0.989
normalized growth [24]: 0.988
normalized growth [25]: 0.968
normalized growth [26]: 0.994
normalized growth [27]: 0.854
